# Data reported in PubChem BioAssay (NCATS).
# Where “and” joins values, the source holds several entries; their conditions need not be identical. Identical values can stand only once. Inconclusive results are not listed. Calls of active or inactive are those of the source. Calls come from the whole dose curve; as a rule, active = well fitted curve in the direction sought with a large enough effect; inconclusive = small, poorly fitted or top-dose-only effect, or another doubt; inactive = no such curve, though single readings can be large; an effect the other way counts as inactive or inconclusive.
# Test: qHTS assay to identify small molecule inhibitors of chordoma cells - UCH-1 (AID 1259355); note: nearly all actives have a fitted effect of over 55% in size
# Settings: UCH-1 chordoma viability, CellTiter-Glo, 48 h, combination; series mostly up to 46.1 µM; activity, negative = inhibition: at the top concentration
# Outline: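 Screening used approved and investigational drugs in 15-point titration against 800 seeded cells per well. A fixed combination of auranofin with camptothecin, doxorubicin, rubitecan and topotecan followed compound addition, and growth was scored by CellTiter-Glo after 48hr.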
# % is set by controls: 0 for no effect and ±100 for the full control effect; potency is the fitted concentration of half-maximal effect.
Compound,"activity, negative = inhibition",Potency
O=[N+]([O-])c1ccc(F)c([N+](=O)[O-])c1,-27.4% (inactive),–
CNC(=O)OCC[N+](C)(C)C,1.44% (inactive),–
O=P(O)(O)C(Cl)(Cl)P(=O)(O)O,-20.1% (inactive),–
CCON=O,-20.2% (inactive),–
[N-]=[N+]=CC(=O)OCC(N)C(=O)O (centres undefined),"9.78% [at 46.1 µM, with auranofin plus four topoisomerase inhibitors] (inactive)",–
[O]=[Cr](=[O])([OH])[O][Cr](=[O])(=[O])[OH],–,2.24 µM (active) and 4.47 µM (active)
COc1ccc2c(c1OC)C(=O)OC2C1c2cc3c(cc2CCN1C)OCO3 (centres undefined),-17.7% (inactive),–
COc1ccc2c3c1O[C@H]1[C@@H](O)C=C[C@H]4[C@@H](C2)NCC[C@@]341,-9.22% (inactive),–
O=C1C2CC=CCC2C(=O)N1SC(Cl)(Cl)Cl (centres undefined),–,12.6 µM (active)
CNc1ccc(C(=O)CC(O)CCC(C)C2OC(=O)CC(O)CC(=O)CC(O)CC(O)CC(O)CC(O)CC3(O)CC(O)C(C(=O)OC)C(CC(O[C@@H]4O[C@H](C)[C@@H](O)[C@H](N)[C@@H]4O)/C=C/C=C/C=C/C=C/C=C/C=C/C=C/C2C)O3)cc1 (some centres undefined),"-3.28% [at 46.1 µM, with auranofin plus four topoisomerase inhibitors] (inactive)",–
CC(C)(C)c1cc(O)ccc1O,–,inactive
O=C1C[C@@H]2OCC=C3CN4CC[C@]56c7ccccc7N1[C@H]5[C@H]2[C@H]3C[C@H]46 (tested in a mixture with another compound),–,inactive
Oc1ccc2c3c1O[C@H]1[C@@H](O)CC[C@@]4(O)[C@@H](C2)N(CC2CCC2)CC[C@]314,-29.3% (inactive),–
OC(c1ccccc1)(c1ccccc1)C1CN2CCC1CC2 (centres undefined),"-14.9% [at 46.1 µM, with auranofin plus four topoisomerase inhibitors] (inactive)",–
COc1ccc(OC)c([C@@H](O)[C@H](C)N)c1,12.1% (inactive),–
C#CCN1CC(=O)N(COC(=O)C2C(C=C(C)C)C2(C)C)C1=O (centres undefined),"-22.7% [at 46.1 µM, with auranofin plus four topoisomerase inhibitors] (inactive)",–
CCN1C[C@]2(COC)[C@H](O)C[C@H](OC)[C@@]34[C@@H]5C[C@@]6(O)[C@H](OC(=O)c7ccccc7)[C@@H]5[C@@](OC(C)=O)([C@@H]([C@H](OC)[C@H]23)[C@@H]14)[C@@H](O)[C@@H]6OC,"3.18% [at 46.1 µM, with auranofin plus four topoisomerase inhibitors] (inactive)",–
CCCCC[C@@H](O)C1C(=O)OC(C)[C@H](O)/C=C/C=C/C=C/C=C/C=C(\C)C(O)C(O)C(O)C[C@H](O)C[C@H](O)C[C@H](O)C[C@H](O)C[C@@H]1O (some centres undefined),-2.09% (inactive),–
FC(F)OC(F)(F)C(F)Cl (centres undefined),-14.3% (inactive),–

Compound,"activity, negative = inhibition",Potency
CNC(=O)Oc1ccccc1C(=O)Nc1ccccc1,"-9.12% [at 46.1 µM, with auranofin plus four topoisomerase inhibitors] (inactive)",–
N#CC(C#N)=Cc1cc(O)c(O)c(O)c1,1.05% (inactive),–
CC(=O)OO,"-3.42% [at 46.1 µM, with auranofin plus four topoisomerase inhibitors] (inactive)",–
CC(C)CCON=O,-20% (inactive),–
COC(COC(N)=O)C1=C(N2CC2)C(=O)C(C)=C(N2CC2)C1=O (centres undefined),–,2.24 µM (active)
CCOC(=O)c1ccccc1C(=O)OCC,-16.7% (inactive),–
N#CN,"-18.3% [at 46.1 µM, with auranofin plus four topoisomerase inhibitors] (inactive)",–
CC(C)(O)C1C2OC(=O)C1C1(O)CC3OC34C(=O)OC2C14C (centres undefined),"-4.74% [at 46.1 µM, with auranofin plus four topoisomerase inhibitors] (inactive)",–
CCCCCCC(=O)O[C@H]1CC[C@H]2[C@@H]3CC[C@H]4CC(=O)C=C(C)[C@]4(C)[C@H]3CC[C@]12C,-22.9% (inactive),–
CN1[C@@H]2CC[C@H]1CC(OC1c3ccccc3CCc3ccccc31)C2 (some centres undefined),-4.78% [at 20.6 µM] (inactive),–
CN1CCCC(=C(c2cccs2)c2cccs2)C1,13.1% (inactive),–
ClC1C(Cl)C(Cl)C(Cl)C(Cl)C1Cl (centres undefined),-14% (inactive),–
[H+].[H+].[Hg+2].[O-]B([O-])[O-].[c-]1ccccc1,–,8.91 µM (active)
C[N+]1([O-])[C@@H]2CC(OC(=O)[C@H](CO)c3ccccc3)C[C@H]1[C@@H]1O[C@@H]12 (some centres undefined),–,inactive
C=CCC1(C(C)CCC)C(=O)N=C(S)NC1=O (centres undefined),-17.7% (inactive),–
CCCN1CCCC2Cc3[nH]ncc3CC21 (centres undefined),"-4.82% [at 46.1 µM, with auranofin plus four topoisomerase inhibitors] (inactive)",–
C[N+]1(C)[C@@H]2CC[C@H]1CC(OC(=O)c1c[nH]c3ccccc13)C2 (some centres undefined),"-4.45% [at 46.1 µM, with auranofin plus four topoisomerase inhibitors] (inactive)",–
CN1C2CCC1CC(OC(c1ccccc1)c1ccc(Cl)cc1)C2 (centres undefined),"-29.1% [at 46.1 µM, with auranofin plus four topoisomerase inhibitors] (inactive)",–

# Test: qHTS assay to identify small molecule inhibitors of chordoma cells - UCH-2 (AID 1259356)
# Settings: UCH-2 chordoma viability, CellTiter-Glo ATP luminescence, 48 h; series mostly up to 46.1 µM; activity change, negative = inhibition: at the top concentration
Compound,"activity change, negative = inhibition",Potency
O=[N+]([O-])c1ccc(F)c([N+](=O)[O-])c1,-3.66% (inactive),–
CNC(=O)OCC[N+](C)(C)C,12% (inactive),–
O=P(O)(O)C(Cl)(Cl)P(=O)(O)O,-12.8% (inactive),–
CCON=O,5.73% (inactive),–
COc1ccc2c3c1O[C@H]1[C@@H](O)C=C[C@H]4[C@@H](C2)NCC[C@@]341,-1.11% (inactive),–
CNc1ccc(C(=O)CC(O)CCC(C)C2OC(=O)CC(O)CC(=O)CC(O)CC(O)CC(O)CC(O)CC3(O)CC(O)C(C(=O)OC)C(CC(O[C@@H]4O[C@H](C)[C@@H](O)[C@H](N)[C@@H]4O)/C=C/C=C/C=C/C=C/C=C/C=C/C=C/C2C)O3)cc1 (some centres undefined),-2.51% (inactive),–
CC(C)(C)c1cc(O)ccc1O,–,inactive
O=C1C[C@@H]2OCC=C3CN4CC[C@]56c7ccccc7N1[C@H]5[C@H]2[C@H]3C[C@H]46 (tested in a mixture with another compound),–,inactive
Oc1ccc2c3c1O[C@H]1[C@@H](O)CC[C@@]4(O)[C@@H](C2)N(CC2CCC2)CC[C@]314,17.1% (inactive),–
OC(c1ccccc1)(c1ccccc1)C1CN2CCC1CC2 (centres undefined),-23.5% (inactive),–
COc1ccc(OC)c([C@@H](O)[C@H](C)N)c1,5.33% (inactive),–
C#CCN1CC(=O)N(COC(=O)C2C(C=C(C)C)C2(C)C)C1=O (centres undefined),8.66% (inactive),–
CCCCC[C@@H](O)C1C(=O)OC(C)[C@H](O)/C=C/C=C/C=C/C=C/C=C(\C)C(O)C(O)C(O)C[C@H](O)C[C@H](O)C[C@H](O)C[C@H](O)C[C@@H]1O (some centres undefined),1.92% (inactive),–
FC(F)OC(F)(F)C(F)Cl (centres undefined),-3.25% (inactive),–
CNC(=O)Oc1ccccc1C(=O)Nc1ccccc1,8.95% (inactive),–
CC(=O)OO,-4.27% (inactive),–
CC(C)CCON=O,1.61% (inactive),–
CCOC(=O)c1ccccc1C(=O)OCC,5.69% (inactive),–
N#CN,6.65% (inactive),–
CCCCCCC(=O)O[C@H]1CC[C@H]2[C@@H]3CC[C@H]4CC(=O)C=C(C)[C@]4(C)[C@H]3CC[C@]12C,-9.13% (inactive),–
CN1[C@@H]2CC[C@H]1CC(OC1c3ccccc3CCc3ccccc31)C2 (some centres undefined),3.49% [at 20.6 µM] (inactive),–
CN1CCCC(=C(c2cccs2)c2cccs2)C1,0.0035% (inactive),–
ClC1C(Cl)C(Cl)C(Cl)C(Cl)C1Cl (centres undefined),-1.62% (inactive),–
[H+].[H+].[Hg+2].[O-]B([O-])[O-].[c-]1ccccc1,–,13 µM (active)
C[N+]1([O-])[C@@H]2CC(OC(=O)[C@H](CO)c3ccccc3)C[C@H]1[C@@H]1O[C@@H]12 (some centres undefined),–,inactive
C[N+]1(C)[C@@H]2CC[C@H]1CC(OC(=O)c1c[nH]c3ccccc13)C2 (some centres undefined),2.37% (inactive),–
CN1C2CCC1CC(OC(c1ccccc1)c1ccc(Cl)cc1)C2 (centres undefined),-26.5% (inactive),–
